Experimental data published in PubChem BioAssay (EPA / NIEHS).
Records with an inconclusive call do not appear. Active and inactive are the calls of the source. The calls were made as follows, unless noted: active = hit-call score of the fitted dose curve at least 0.9, where 1 is the maximum; inconclusive = response in the unintended direction; inactive = score below 0.9.

Experiments:
[1] = biological target: X-box-binding protein 1 (Homo sapiens) (UniProt P17861); test: ATG_Xbp1_CIS: Attagene CIS-FACTORIAL HepG2 Assay for human X-box Binding Protein 1 (XBP1) (AID 2282972; active = hit-call score of the fitted dose curve at least 0.9, where 1 is the maximum; inactive = score below 0.9); details: HepG2 XBP1 cis-element reporter, Attagene multiplex; actives raise or lower the signal
Summary of the method: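 HepG2, transient MRTU transfection (cis-promoter driven), 24 h compound exposure. Total RNA → oligo(dT) RT → PCR → 6-FAM labeling → HpaI cut → CE. Bidirectional fit vs DMSO.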

[2] = ATG_M_19_TRANS: Attagene TRANS-FACTORIAL HepG2 Assay for M19 Transcription Factor (Internal Marker) (AID 2282974); details: HepG2 Attagene TRANS-FACTORIAL M19 internal marker reporter
Summary of the method: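 Background-control readout: after 24 h chemical exposure of transfected HepG2 carrying GAL4-driven reporter units, RNA was reverse-transcribed, amplified, fluorescently labeled and sized by capillary electrophoresis; gain-of-signal fit against DMSO.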

[3] = ATG_GAL4_TRANS: Attagene TRANS-FACTORIAL HepG2 Assay for GAL4 (Internal Marker) (AID 2282976); details: HepG2 Attagene TRANS GAL4 internal marker reporter
Summary of the method: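 RT-PCR/capillary electrophoresis readout of reporter mRNA. HepG2, transient MRTU transfection (GAL4-UAS reporters), 24 h compound exposure. Background-control endpoint, positive direction vs DMSO baseline.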

[4] = biological target: Glucocorticoid receptor (Homo sapiens) (UniProt P04150); test: ATG_GR_TRANS: Attagene TRANS-FACTORIAL HepG2 Assay for human Glucocorticoid Receptor (GR) (AID 2282978); details: HepG2 Attagene TRANS GR reporter, mRNA transcription;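 also: activators score as hits since higher reporter transcript over DMSO is fitted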
Summary of the method: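 Readout is reporter transcript from a chimeric GR-Gal4 acting on GAL4-UAS in transfected human HepG2 liver cells after 24 h exposure, quantified by RT-PCR and capillary electrophoresis. Activation fitted upward against DMSO.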

[5] = biological target: Bile acid receptor (Homo sapiens) (UniProt Q96RI1); test: ATG_FXR_TRANS: Attagene TRANS-FACTORIAL HepG2 Assay for Farnesoid X Receptor (FXR) (AID 2282979); details: HepG2 Attagene TRANS FXR-GAL4 reporter transcription;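 also: hits raise reporter mRNA above DMSO so AC50 marks FXR activation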
Summary of the method: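 Read-out: fluorescent reporter transcripts quantified by capillary electrophoresis after RT-PCR of total RNA. Source cells were HepG2 transiently carrying chimeric NR-GAL4 plus GAL4-UAS reporter units, dosed 24 h. Activity fitted upward relative to DMSO baseline.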

[6] = biological target: Oxysterols receptor LXR-beta (Homo sapiens) (UniProt P55055); test: ATG_LXRb_TRANS: Attagene TRANS-FACTORIAL HepG2 Assay for human Liver X Receptor beta (LXRb) (AID 2282981); details: HepG2 Attagene TRANS GAL4-LXRb reporter, mRNA
Summary of the method: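 HepG2 cells transiently transfected with multiple reporter transcription units carrying chimeric NR-Gal4 proteins acting on GAL4-UAS reporters; compound exposure 24 h. Reporter mRNA quantified by RT-PCR, 6-FAM labelling, HpaI digestion and capillary electrophoresis; gain of signal versus DMSO.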

[7] = biological target: Hepatocyte nuclear factor 4-alpha (Homo sapiens) (UniProt P41235); test: ATG_HNF4a_TRANS: Attagene TRANS-FACTORIAL HepG2 Assay for human Hepatocyte Nuclear Factor 4 alpha (HNF4a) (AID 2282982); details: HepG2 HNF4a transactivation reporter, mRNA readout
Summary of the method: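 HepG2 cells transiently transfected with multiplexed GAL4-UAS reporter units responsive to chimeric NR-GAL4 proteins; compound exposure 24 h. Reporter mRNA quantified by RT-PCR, 6-FAM labelling, HpaI digestion and capillary electrophoresis; gain of signal versus DMSO baseline.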

[8] = ATG_M_06_TRANS: Attagene TRANS-FACTORIAL HepG2 Assay for M06 Transcription Factor (Internal Marker) (AID 2282983); details: HepG2 Attagene TRANS M06 internal marker reporter
Summary of the method: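 After a 24 h chemical treatment of transfected HepG2, RNA underwent DNase I treatment, reverse transcription and reporter-specific PCR; labelled, HpaI-digested products were sized by capillary electrophoresis. Signal increase relative to DMSO defined activity.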

[9] = ATG_M_32_TRANS: Attagene TRANS-FACTORIAL HepG2 Assay for M32 Transcription Factor (Internal Marker) (AID 2282984); details: HepG2 Attagene TRANS M32 internal marker reporter;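 also: transcript level of a background control reporter unit measured by RT-PCR and capillary electrophoresis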
Summary of the method: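 HepG2 cells transiently transfected with multiple GAL4-UAS reporter transcription units, dosed for 24 hours; reporter mRNA quantified by RT-PCR, 6-FAM primer extension, HpaI digestion and capillary electrophoresis. Gain-of-signal fitted versus DMSO baseline; internal background-control marker.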

[10] = biological target: Nuclear receptor subfamily 4 group A member 2 (Homo sapiens) (UniProt P43354); test: ATG_NURR1_TRANS: Attagene TRANS-FACTORIAL HepG2 Assay for human Nuclear Receptor Related Protein 1 (NURR1) (AID 2282985); details: HepG2 Attagene TRANS reporter, mRNA readout
Summary of the method: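 HepG2 cells transiently transfected with GAL4-UAS reporter units and chimeric NR-Gal4 constructs; chemical exposure 24 h. Reporter mRNA quantified by RT-PCR, fluorescent labelling and capillary electrophoresis; gain of signal fitted relative to DMSO baseline.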

[11] = biological target: Transcriptional activator Myb (Homo sapiens) (UniProt P10242); test: ATG_Myb_CIS: Attagene CIS-FACTORIAL HepG2 Assay for human Myeloblastosis (Myb) Proto-Oncogene Transcription Factor (AID 2282986; active = hit-call score of the fitted dose curve at least 0.9, where 1 is the maximum; inactive = score below 0.9); details: HepG2 Attagene CIS-FACTORIAL Myb reporter transcription; actives raise or lower the signal
Summary of the method: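 Reporter mRNA is quantified by RT-PCR and capillary electrophoresis 24 h after dosing HepG2 cells transfected with cis-regulated reporter units, which track endogenous transcription factor activity. Gain and loss of signal are fitted versus DMSO baseline.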

[12] = biological target: Nuclear respiratory factor 1 (Homo sapiens) (UniProt Q16656); test: ATG_NRF1_CIS: Attagene CIS-FACTORIAL HepG2 Assay for human Nuclear Respiratory Factor 1 (NRF1) Orphan Gene (AID 2282987; active = hit-call score of the fitted dose curve at least 0.9, where 1 is the maximum; inactive = score below 0.9); details: HepG2 NRF1 cis-element reporter, Attagene multiplex; actives raise or lower the signal
Summary of the method: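 Endogenous NRF1-driven reporter transcription in transfected HepG2 cells after 24 h treatment. Readout: RT-PCR products, 6-FAM labelled and resolved by capillary electrophoresis; changes fitted both directions relative to DMSO.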

[13] = ATG_NFI_CIS: Attagene CIS-FACTORIAL HepG2 Assay for human Nuclear Factor I (NFI) (AID 2282989; active = hit-call score of the fitted dose curve at least 0.9, where 1 is the maximum; inactive = score below 0.9); details: HepG2 cis-regulatory reporter, NFI response element transcription; actives raise or lower the signal
Summary of the method: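 HepG2, transient MRTU, 24 h exposure; RNA→cDNA→PCR→FAM label→HpaI→CE fluorescence. Bidirectional fit, DMSO = baseline.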

[14] = biological target: Oxysterols receptor LXR-alpha (Homo sapiens) (UniProt Q13133); test: ATG_LXRa_TRANS: Attagene TRANS-FACTORIAL HepG2 Assay for human Liver X Receptor alpha (LXRa) (AID 2282980); details: HepG2 Attagene TRANS reporter, LXRa transactivation
Summary of the method: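 Read-out: reporter transcript levels by RT-PCR plus capillary electrophoresis, fluorescence intensity. Transiently transfected HepG2, exogenous NR-GAL4 chimera, GAL4-UAS reporters; 24 h compound exposure. Activity = increase over DMSO negative control.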

[15] = biological target: Myc proto-oncogene protein (Homo sapiens) (UniProt P01106); test: ATG_Myc_CIS: Attagene CIS-FACTORIAL HepG2 Assay for human Myelocytomatosis (Myc) Proto-Oncogene Transcription Factor (AID 2282990; active = hit-call score of the fitted dose curve at least 0.9, where 1 is the maximum; inactive = score below 0.9); details: HepG2, Attagene cis-reporter transcription factor activity; actives raise or lower the signal
Summary of the method: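 Multiplexed cis-reporter transcription in HepG2 cells after 24 h chemical treatment. Reporter mRNA measured by RT-PCR and capillary electrophoresis fluorescence; activity fitted bidirectionally against DMSO control.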

[16] = biological target: Estrogen-related receptor gamma (Homo sapiens) (UniProt P62508); test: ATG_ERRg_TRANS: Attagene TRANS-FACTORIAL HepG2 Assay for human Estrogen-Related Receptor gamma (ERRg) (AID 2282977); details: HepG2 Attagene TRANS reporter, ERRg transactivation;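 also: hits increase reporter signal over DMSO so potencies reflect activators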
Summary of the method: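 HepG2 cells transiently transfected with multiplexed GAL4-UAS reporter units and chimeric NR-Gal4 constructs were exposed to test chemicals for 24 h. Reporter mRNA was measured by RT-PCR, 6-FAM primer extension, HpaI digestion and capillary electrophoresis; gain-of-signal versus DMSO.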

Measured: AC50

Sequence of Myc proto-oncogene protein (Homo sapiens) (P01106 whole entry, looked up): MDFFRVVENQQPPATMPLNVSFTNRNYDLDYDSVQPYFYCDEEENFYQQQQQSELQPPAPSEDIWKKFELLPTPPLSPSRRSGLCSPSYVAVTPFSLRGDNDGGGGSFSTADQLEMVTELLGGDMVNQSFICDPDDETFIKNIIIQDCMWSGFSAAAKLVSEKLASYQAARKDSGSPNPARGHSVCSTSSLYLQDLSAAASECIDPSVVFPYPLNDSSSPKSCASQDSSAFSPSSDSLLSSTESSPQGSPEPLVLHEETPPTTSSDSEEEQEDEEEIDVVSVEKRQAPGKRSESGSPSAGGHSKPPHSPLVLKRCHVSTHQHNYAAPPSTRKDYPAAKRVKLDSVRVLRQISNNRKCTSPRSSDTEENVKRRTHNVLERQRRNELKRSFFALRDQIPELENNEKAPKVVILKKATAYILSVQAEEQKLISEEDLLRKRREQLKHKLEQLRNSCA
Sequence of Transcriptional activator Myb (Homo sapiens) (P10242 whole entry, looked up): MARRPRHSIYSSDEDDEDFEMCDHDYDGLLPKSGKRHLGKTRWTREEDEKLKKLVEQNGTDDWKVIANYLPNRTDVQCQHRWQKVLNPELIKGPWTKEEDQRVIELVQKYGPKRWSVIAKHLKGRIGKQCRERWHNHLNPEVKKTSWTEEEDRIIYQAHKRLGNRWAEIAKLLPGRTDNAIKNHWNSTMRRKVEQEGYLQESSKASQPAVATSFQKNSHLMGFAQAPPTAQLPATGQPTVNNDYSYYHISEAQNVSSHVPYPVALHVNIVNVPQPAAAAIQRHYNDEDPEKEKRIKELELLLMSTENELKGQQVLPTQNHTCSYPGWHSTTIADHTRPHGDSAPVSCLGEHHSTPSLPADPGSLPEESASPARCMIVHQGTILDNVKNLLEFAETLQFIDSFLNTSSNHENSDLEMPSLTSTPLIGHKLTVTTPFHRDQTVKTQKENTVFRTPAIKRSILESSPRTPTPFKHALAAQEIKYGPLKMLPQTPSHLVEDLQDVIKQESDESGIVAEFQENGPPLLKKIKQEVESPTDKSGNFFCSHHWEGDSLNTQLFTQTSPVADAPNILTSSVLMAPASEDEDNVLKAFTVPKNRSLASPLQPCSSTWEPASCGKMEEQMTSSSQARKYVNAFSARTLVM
Sequence of Bile acid receptor (Homo sapiens) (Q96RI1 whole entry, looked up, the tested form may be a part): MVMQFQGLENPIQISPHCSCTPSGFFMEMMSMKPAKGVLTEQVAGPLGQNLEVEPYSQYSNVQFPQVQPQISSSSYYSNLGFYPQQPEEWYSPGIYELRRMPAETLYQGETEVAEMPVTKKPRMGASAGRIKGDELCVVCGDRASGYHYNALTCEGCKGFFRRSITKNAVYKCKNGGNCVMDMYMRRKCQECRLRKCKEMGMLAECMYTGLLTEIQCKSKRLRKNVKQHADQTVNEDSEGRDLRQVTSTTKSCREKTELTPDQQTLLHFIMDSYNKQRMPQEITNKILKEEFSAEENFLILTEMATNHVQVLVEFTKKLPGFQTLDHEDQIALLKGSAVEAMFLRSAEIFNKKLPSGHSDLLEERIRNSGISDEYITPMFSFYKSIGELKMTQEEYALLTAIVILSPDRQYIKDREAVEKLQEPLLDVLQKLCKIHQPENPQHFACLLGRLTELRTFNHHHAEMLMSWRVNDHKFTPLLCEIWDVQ
Sequence of Oxysterols receptor LXR-beta (Homo sapiens) (P55055 whole entry, looked up, the tested form may be a part): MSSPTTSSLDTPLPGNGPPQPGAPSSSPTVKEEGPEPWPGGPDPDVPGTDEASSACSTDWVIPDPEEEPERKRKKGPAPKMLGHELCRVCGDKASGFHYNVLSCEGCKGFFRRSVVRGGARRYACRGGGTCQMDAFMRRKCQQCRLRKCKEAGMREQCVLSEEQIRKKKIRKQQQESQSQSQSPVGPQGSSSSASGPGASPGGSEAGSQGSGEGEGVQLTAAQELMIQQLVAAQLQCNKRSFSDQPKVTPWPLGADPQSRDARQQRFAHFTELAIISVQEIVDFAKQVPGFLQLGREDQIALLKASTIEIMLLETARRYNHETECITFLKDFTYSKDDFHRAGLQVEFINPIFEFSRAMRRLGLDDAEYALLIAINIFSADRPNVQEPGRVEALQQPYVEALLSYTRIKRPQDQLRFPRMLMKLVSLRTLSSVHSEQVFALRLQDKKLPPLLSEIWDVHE
Sequence of Oxysterols receptor LXR-alpha (Homo sapiens) (Q13133 whole entry, looked up, the tested form may be a part): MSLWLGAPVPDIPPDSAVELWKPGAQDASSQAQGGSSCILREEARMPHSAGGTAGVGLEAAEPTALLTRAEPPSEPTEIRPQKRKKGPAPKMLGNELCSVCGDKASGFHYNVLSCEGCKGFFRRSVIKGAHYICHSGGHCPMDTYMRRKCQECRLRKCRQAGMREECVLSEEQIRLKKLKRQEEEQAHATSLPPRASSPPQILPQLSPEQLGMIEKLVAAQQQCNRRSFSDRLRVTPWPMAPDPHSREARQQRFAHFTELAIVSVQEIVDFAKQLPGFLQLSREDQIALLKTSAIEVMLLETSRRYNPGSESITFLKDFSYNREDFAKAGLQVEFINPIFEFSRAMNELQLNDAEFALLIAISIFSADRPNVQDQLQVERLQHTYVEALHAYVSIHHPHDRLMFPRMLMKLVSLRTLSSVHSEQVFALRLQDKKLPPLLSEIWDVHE
Sequence of Nuclear respiratory factor 1 (Homo sapiens) (Q16656 whole entry, looked up): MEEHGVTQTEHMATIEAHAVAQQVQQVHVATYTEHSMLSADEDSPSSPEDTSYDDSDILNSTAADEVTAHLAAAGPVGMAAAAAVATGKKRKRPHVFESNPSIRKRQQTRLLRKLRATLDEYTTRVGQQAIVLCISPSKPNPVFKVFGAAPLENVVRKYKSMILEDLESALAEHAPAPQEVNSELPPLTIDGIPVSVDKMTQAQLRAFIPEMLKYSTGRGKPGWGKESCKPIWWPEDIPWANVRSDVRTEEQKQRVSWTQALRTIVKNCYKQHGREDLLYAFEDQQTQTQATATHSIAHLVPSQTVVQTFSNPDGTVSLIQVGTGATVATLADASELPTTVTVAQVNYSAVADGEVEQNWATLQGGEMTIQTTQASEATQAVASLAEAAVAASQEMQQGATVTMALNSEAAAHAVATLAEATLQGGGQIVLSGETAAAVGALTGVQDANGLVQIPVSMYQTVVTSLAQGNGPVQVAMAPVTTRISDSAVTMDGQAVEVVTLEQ
Sequence of Nuclear receptor subfamily 4 group A member 2 (Homo sapiens) (P43354 whole entry, looked up, the tested form may be a part): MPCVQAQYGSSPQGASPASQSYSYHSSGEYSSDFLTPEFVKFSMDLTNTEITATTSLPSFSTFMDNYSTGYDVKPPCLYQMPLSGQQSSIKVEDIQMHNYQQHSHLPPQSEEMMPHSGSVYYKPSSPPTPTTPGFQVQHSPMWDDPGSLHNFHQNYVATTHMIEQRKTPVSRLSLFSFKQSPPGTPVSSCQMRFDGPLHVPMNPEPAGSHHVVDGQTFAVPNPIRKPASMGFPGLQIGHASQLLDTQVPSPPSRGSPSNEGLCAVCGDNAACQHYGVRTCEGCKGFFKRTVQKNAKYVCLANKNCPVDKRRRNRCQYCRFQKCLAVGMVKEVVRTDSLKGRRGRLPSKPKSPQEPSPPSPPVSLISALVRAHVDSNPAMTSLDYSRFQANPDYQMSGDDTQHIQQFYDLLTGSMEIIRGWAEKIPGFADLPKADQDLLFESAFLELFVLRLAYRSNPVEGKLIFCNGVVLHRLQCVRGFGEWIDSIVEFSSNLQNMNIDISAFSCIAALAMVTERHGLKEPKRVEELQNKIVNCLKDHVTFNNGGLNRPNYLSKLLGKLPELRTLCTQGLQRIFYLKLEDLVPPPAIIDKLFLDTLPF
Sequence of Hepatocyte nuclear factor 4-alpha (Homo sapiens) (P41235 whole entry, looked up, the tested form may be a part): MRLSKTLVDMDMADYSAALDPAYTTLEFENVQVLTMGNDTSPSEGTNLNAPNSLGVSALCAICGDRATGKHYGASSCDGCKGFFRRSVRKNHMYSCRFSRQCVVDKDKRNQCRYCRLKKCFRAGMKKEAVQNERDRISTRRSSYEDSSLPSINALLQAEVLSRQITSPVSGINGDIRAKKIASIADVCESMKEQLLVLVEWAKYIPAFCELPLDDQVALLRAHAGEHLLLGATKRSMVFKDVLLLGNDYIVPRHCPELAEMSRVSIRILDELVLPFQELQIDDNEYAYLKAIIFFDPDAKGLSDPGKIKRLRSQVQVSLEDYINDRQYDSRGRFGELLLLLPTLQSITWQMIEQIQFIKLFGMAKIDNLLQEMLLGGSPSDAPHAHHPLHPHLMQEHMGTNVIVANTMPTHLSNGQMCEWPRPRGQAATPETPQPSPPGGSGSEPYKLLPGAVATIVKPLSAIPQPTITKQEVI
Sequence of Glucocorticoid receptor (Homo sapiens) (P04150 whole entry, looked up, the tested form may be a part): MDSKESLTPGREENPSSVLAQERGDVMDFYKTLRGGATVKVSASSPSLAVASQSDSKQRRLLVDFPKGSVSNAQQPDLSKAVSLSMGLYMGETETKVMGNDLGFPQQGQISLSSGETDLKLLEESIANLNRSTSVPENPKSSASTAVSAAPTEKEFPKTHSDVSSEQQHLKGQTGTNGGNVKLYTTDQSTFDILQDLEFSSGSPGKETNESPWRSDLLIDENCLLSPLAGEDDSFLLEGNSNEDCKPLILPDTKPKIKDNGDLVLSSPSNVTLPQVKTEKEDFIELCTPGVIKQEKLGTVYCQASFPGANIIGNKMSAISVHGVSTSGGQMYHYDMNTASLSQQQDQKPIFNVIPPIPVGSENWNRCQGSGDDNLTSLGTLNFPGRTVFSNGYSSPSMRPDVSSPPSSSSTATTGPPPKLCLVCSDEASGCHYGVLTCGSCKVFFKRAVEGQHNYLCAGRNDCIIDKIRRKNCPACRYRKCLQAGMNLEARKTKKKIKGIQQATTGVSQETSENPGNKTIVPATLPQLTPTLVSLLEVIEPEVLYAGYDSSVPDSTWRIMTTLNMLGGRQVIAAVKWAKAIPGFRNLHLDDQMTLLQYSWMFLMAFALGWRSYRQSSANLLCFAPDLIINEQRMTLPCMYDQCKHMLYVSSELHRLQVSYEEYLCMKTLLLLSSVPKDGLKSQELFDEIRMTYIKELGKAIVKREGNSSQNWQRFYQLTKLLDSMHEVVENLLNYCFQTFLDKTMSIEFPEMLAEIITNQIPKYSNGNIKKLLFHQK

CN(N=O)C(N)=O
not listed: [14] | [15] | [16]
inactive: all other assays above

C=CCOC(N)=O
not listed: [2] | [14] | [15] | [16]
inactive: all other assays above

Cc1cccc(C)c1NC(=O)CN1CCCC1=O
inactive: [1] | [5] | [14] | [8] | [11] | [12] | [13] | [15]

COC(=O)Nc1cccc(OC(=O)Nc2cccc(C)c2)c1
inactive: [1] | [2] | [16] | [5] | [14] | [8] | [11] | [13]

CCOC(=O)CC(=O)CCl
active: [1] 23.6 µM
inactive: [7] | [10] | [12] | [13] | [15]

OC[P+](CO)(CO)CO
not listed: [5] | [10] | [14] | [16]
inactive: all other assays above

CCCCCCCCCCCCCCC(Br)C(=O)O (stereo not given)
inactive: [2] | [3] | [4] | [5] | [9] | [13]
active: [1] 152 µM | [10] 26.4 µM | [11] 163 µM | [12] 168 µM

CN(C)C(=S)S
inactive: [1] | [2] | [3] | [6] | [7] | [13] | [15]
active: [14] 24.8 µM

CN(C)[C@@H]1C(=O)C(C(N)=O)=C(O)[C@@]2(O)C(=O)C3=C(O)c4c(O)ccc(Cl)c4[C@@](C)(O)[C@H]3C[C@@H]12
not listed: [2] | [3] | [4] | [7] | [14] | [16]
inactive: all other assays above

COc1nn(C(=O)NS(=O)(=O)c2ccccc2OC(F)(F)F)c(=O)n1C
not listed: [2] | [6] | [10] | [12] | [14] | [16]
inactive: all other assays above

O=CCCl
inactive: [6] | [7] | [8] | [9] | [10] | [11] | [13]
active: [1] 24.7 µM | [12] 25.5 µM | [15] 24.5 µM

Oc1cc(Cl)c(Cl)cc1Cl
inactive: [2] | [3] | [6] | [8] | [9] | [11] | [12]
active: [1] 59 µM | [13] 66.4 µM | [15] 152 µM
